# According to ChEMBL document CHEMBL2218924, “A broad activity screen in support of a chemogenomic map for kinase signalling research and drug discovery” (Biochem J, 2013):
# Tests used:
# [1] = biological target: T1, Ephrin type-A receptor 3 (Homo sapiens) (UniProt P29320); details: at 10 µM
# T1 sequence (whole entry): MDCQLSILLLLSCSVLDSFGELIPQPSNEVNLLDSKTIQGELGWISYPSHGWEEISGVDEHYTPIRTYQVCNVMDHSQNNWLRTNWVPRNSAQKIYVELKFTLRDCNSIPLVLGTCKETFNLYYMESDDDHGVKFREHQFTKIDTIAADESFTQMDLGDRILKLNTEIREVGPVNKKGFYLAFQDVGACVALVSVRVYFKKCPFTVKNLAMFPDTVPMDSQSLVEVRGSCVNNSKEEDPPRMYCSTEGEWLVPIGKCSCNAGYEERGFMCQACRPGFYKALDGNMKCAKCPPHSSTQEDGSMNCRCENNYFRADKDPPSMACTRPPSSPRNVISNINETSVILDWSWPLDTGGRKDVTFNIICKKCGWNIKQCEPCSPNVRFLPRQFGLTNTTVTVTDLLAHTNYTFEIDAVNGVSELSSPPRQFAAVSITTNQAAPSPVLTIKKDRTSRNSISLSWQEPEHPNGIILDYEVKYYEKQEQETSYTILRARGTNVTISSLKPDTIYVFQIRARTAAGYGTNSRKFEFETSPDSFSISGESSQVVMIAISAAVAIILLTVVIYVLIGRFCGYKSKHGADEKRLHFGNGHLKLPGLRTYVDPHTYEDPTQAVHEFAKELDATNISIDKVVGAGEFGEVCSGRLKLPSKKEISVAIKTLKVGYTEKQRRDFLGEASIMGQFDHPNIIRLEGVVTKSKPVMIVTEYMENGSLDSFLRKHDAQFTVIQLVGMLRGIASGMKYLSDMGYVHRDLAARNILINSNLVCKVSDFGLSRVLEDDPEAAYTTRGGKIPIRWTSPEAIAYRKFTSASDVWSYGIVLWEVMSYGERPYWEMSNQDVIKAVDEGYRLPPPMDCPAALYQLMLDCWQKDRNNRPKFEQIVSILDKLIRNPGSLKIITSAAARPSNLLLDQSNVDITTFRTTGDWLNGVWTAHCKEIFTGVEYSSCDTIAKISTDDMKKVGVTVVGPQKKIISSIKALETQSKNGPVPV
# [2] = biological target: Ephrin type-A receptor 4 (Homo sapiens) (UniProt P54764); details: at 1 µM
# [3] = biological target: Ephrin type-A receptor 4 (Homo sapiens) (UniProt P54764); details: at 10 µM
# [4] = biological target: Ephrin type-A receptor 5 (Homo sapiens) (UniProt P54756); details: at 1 µM
# [5] = biological target: Ephrin type-A receptor 5 (Homo sapiens) (UniProt P54756); details: at 10 µM
# [6] = biological target: Ephrin type-A receptor 7 (Homo sapiens) (UniProt Q15375); details: at 1 µM
# [7] = biological target: Ephrin type-A receptor 7 (Homo sapiens) (UniProt Q15375); details: at 10 µM
# [8] = biological target: T2, Ephrin type-A receptor 8 (Homo sapiens) (UniProt P29322); details: at 1 µM
# T2 sequence (whole entry): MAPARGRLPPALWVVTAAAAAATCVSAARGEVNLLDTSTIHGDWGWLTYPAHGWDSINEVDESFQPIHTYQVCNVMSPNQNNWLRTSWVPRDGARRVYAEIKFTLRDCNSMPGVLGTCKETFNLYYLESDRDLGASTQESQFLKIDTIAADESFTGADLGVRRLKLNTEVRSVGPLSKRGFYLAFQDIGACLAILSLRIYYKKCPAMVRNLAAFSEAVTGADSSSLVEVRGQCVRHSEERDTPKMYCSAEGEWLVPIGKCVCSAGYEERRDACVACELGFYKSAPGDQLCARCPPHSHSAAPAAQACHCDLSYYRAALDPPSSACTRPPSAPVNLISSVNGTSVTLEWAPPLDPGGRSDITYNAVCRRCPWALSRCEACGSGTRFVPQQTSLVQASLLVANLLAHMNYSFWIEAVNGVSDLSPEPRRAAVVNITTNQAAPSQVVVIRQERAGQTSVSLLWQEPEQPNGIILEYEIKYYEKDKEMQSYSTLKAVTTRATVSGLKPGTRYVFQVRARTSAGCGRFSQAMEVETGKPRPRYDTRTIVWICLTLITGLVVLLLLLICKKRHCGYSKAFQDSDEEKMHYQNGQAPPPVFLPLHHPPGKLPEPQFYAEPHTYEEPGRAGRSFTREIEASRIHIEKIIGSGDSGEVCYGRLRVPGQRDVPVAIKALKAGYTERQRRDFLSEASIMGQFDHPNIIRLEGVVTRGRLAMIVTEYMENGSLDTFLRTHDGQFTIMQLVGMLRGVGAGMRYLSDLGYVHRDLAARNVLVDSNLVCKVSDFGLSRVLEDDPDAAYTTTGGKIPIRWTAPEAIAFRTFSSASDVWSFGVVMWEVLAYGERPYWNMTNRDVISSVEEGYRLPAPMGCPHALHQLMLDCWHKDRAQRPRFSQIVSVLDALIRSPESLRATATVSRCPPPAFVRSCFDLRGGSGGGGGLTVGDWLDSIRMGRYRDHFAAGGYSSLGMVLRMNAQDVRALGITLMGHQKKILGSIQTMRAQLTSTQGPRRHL
# [9] = biological target: T2, Ephrin type-A receptor 8 (Homo sapiens); details: at 10 µM
# [10] = biological target: T3, Ephrin type-B receptor 1 (Homo sapiens) (UniProt P54762); details: at 1 µM
# T3 sequence (whole entry): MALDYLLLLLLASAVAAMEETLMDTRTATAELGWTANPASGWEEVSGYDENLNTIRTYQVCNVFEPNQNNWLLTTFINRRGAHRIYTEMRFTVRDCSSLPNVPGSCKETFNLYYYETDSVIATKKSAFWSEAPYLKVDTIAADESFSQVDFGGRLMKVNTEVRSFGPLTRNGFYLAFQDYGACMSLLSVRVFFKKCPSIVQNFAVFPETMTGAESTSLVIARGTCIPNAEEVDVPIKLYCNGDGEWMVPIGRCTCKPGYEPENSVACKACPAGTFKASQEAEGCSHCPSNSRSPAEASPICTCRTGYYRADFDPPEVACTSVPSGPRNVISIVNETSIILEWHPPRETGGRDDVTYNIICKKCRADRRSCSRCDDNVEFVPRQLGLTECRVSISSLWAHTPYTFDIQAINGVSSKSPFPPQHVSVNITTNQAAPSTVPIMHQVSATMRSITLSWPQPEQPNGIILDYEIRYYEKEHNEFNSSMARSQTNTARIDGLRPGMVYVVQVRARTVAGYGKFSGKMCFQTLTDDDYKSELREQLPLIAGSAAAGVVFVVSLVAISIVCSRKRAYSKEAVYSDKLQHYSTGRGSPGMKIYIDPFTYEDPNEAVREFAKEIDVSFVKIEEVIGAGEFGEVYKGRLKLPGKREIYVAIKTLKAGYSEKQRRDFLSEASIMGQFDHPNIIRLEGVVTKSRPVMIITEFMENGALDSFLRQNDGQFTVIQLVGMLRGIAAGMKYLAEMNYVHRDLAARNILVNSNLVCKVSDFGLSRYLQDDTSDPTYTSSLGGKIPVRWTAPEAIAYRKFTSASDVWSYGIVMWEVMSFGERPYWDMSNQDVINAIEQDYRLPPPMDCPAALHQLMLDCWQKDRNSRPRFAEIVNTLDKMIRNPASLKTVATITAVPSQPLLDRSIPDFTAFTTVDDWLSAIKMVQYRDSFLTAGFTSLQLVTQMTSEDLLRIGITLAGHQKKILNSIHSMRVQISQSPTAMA
# Ephrin type-A receptor 5 (Homo sapiens), sequence (P54756 whole entry): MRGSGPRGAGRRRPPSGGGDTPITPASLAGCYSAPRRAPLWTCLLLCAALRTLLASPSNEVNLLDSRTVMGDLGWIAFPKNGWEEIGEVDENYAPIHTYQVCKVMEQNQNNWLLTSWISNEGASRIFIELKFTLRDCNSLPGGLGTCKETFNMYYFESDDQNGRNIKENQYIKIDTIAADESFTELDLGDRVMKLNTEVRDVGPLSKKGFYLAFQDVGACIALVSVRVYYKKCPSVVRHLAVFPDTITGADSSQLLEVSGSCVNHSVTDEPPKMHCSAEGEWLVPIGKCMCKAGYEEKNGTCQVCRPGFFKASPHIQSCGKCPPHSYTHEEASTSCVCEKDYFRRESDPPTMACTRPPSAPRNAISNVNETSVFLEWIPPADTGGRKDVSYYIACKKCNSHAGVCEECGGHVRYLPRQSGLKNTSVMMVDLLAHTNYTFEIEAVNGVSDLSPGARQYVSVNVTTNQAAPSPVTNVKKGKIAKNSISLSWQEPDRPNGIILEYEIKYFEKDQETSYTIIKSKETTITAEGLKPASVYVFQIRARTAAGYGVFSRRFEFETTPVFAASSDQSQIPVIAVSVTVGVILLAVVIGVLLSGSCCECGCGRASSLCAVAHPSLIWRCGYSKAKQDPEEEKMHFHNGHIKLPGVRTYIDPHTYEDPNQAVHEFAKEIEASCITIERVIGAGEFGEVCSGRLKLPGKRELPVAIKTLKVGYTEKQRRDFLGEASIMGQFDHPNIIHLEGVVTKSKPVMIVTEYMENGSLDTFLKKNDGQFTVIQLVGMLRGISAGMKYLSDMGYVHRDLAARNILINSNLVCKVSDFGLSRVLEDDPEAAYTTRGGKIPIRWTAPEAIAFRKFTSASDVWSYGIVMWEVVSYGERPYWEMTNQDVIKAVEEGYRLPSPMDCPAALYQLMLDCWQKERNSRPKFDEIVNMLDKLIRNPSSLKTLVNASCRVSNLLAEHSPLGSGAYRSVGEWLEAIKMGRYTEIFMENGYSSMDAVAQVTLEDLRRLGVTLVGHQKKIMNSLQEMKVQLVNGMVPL
# Ephrin type-A receptor 7 (Homo sapiens), sequence (Q15375 28-998 limits assumed): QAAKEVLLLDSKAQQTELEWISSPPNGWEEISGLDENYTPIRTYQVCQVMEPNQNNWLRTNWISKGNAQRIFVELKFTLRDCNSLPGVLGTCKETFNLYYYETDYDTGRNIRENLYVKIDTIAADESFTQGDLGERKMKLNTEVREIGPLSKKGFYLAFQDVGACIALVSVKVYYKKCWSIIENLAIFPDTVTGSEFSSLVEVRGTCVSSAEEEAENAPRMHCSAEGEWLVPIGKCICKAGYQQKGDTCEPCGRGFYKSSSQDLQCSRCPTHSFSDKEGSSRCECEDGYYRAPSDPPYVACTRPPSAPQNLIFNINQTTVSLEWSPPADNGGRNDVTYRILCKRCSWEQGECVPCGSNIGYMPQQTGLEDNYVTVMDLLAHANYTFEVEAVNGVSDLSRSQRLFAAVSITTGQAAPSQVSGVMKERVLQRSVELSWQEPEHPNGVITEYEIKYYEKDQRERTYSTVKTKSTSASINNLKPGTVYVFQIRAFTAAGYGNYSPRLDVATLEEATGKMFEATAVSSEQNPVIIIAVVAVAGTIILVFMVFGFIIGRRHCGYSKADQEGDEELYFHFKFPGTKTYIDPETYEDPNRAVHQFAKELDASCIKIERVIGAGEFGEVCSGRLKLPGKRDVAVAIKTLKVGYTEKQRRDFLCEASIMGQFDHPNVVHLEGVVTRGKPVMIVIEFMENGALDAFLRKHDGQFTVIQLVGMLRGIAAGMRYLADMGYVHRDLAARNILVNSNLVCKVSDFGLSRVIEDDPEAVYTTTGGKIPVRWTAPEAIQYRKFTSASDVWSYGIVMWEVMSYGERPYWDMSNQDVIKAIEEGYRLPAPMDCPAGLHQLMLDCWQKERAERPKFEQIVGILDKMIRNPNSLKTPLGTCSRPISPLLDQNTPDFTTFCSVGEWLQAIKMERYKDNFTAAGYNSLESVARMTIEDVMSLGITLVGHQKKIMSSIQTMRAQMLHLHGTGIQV
# Ephrin type-A receptor 4 (Homo sapiens), sequence (P54764 whole entry): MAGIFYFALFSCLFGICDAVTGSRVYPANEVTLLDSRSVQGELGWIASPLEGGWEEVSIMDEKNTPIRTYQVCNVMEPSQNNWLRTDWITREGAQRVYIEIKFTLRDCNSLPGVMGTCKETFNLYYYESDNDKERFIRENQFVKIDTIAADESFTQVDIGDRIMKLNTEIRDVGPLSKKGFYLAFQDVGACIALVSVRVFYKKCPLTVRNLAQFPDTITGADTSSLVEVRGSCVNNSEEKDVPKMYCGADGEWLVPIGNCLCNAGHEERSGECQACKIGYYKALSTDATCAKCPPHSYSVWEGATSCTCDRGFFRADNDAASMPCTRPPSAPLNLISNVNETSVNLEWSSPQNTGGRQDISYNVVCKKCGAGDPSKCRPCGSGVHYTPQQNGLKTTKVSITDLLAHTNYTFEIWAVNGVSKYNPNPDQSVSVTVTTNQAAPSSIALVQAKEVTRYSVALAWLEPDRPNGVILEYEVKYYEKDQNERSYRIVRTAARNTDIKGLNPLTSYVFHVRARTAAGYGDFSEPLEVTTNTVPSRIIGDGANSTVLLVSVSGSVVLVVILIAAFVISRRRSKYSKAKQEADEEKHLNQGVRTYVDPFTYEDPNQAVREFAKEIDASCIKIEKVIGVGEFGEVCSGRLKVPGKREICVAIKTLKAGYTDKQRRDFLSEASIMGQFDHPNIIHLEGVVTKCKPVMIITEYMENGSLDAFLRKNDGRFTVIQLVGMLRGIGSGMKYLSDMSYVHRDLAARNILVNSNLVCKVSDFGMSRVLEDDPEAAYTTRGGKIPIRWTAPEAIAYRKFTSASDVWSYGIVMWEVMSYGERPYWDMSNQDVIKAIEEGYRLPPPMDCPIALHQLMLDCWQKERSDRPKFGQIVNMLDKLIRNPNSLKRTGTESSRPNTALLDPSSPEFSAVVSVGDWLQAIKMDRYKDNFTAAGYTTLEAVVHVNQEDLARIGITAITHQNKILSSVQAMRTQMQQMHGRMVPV
smiles,measurement,setting,value
O=C1Nc2cc(Br)ccc2/C1=C1/Nc2ccccc2/C1=N\O,residual activity,[1],3%
same,residual activity,[2],109%
same,residual activity,[3],98%
same,residual activity,[4],37%
same,residual activity,[5],42%
same,residual activity,[6],68%
same,residual activity,[7],20%
same,residual activity,[8],69%
same,residual activity,[9],82%
same,residual activity,[10],34%
